The structures appear in SMILES notation. Out of some 2,400 compounds screened, about 1,800 (75%) were called active. No stated cut-off is given here; in the data, active means inhibition above about 22%; inactive means the rest. So high a share suggests a set chosen from earlier hits. Not all results are given here.

The assay in a line: calcium response inhibition in counter-screen line – cell-based, fluorescence, counter-screen for hTAAR1 antagonist project (AID 651780).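 Further: CHO-Ga16 host cells stimulated with ATP at an EC80 level; 0% = agonist EC80 plus vehicle and 100% = vehicle without agonist.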 As to conditions: counterscreen cell line, antagonist mode, at 3 µM, stronger effect = higher value. For orientation: The purpose of a counterscreen is to sort out artefacts and off-target activity.
With `COC(=O)C1=C(c2ccccc2OCc2ccccc2)C[C@@H]2CC[C@H]1N2C(=O)NCc1ccc(OC)cc1`, the inhibition is 22.2% (active). Consider `O=C1C2(Cl)C3(Cl)C4(Cl)C(Cl)(Cl)C5(Cl)C3(Cl)C1(Cl)C5(Cl)C24Cl` (stereo not drawn), for which the inhibition was 24.9% (active). Next, `COC(=O)C1=C(c2ccc(F)cc2OCc2ccccc2)C[C@@H]2CC[C@H]1N2C(=O)NCc1ccc(OC)c(OC)c1`: 24.8% (active).

In general, inhibition refers to the relative decrease from the control value, in per cent.

Source of the values: PubChem BioAssay AID651780 (The Scripps Research Institute Molecular Screening Center, 2012).
